# Of roughly 7,900 targets only a part is listed; those with a hit were picked by preference. About 0.6% of all pairs of compound and target were hits. A number with no mark means an inactive call.
# Columns and labels:
# Assay in all cases: log2 fold change, soluble protein after heating vs DMSO (PISA); higher = thermal stabilisation; K562 cells, 10 uM, 30 min; active = over 0.2 and 3.5 SD of the protein, either way, in both replicates (recomputed)
# erlotinib = compound: C#Cc1cccc(Nc2ncnc3cc(OCCOC)c(OCCOC)cc23)c1 [erlotinib]
# Summary of the method: (§1)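 For each measurement, 10 μM compound was applied for 30 min to K562 cells at 2×10^6 cells/mL. Aliquots were heated for 3 min across 48°C-58°C, pooled, and extracted in PBS with 0.5% NP-40 at 4°C; the supernatant after 21,000xg for 90 min was soluble protein. This was quantified by TMTpro 16plex LC-MS/MS with channel sums equalised, and thermal stability was reported relative to control samples from duplicates, on a log2 fold-change scale.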
# [1] = compound: C/C(=N\NC(=O)C1=CC(=CC=C1)S(=O)(=O)N2CCOCC2)/C3=C(C=CC(=C3)Cl)O
# Summary of the method: as §1
# [2] = compound: C1=CC(=C(C=C1Cl)C2=NC3=NC=CN=C3C(=N2)NC4=CC=NC=C4)F
# Summary of the method: as §1
# [3] = compound: C1=CC(=CC=C1C2=NC3=C(N2)C=C(C=C3)C(=O)N)OC4=CC=C(C=C4)Cl
# Summary of the method: as §1
# [4] = compound: C1=CC2=C(C=CC(=C2)/C=C\3/C(=O)NC(=NCC4=CC=CS4)S3)N=C1
# Summary of the method: as §1
# [5] = compound: C1=CC2=NC=CN=C2C=C1/C=C/3\C(=O)NC(=O)S3
# Summary of the method: as §1
# [6] = compound: C1=CC=C(C=C1)C2=NC(=C(N2)C3=CC=NC=C3)C4=CC(=C(C=C4)Cl)O
# Summary of the method: as §1
# [7] = compound: C1=CC=C2C(=C1)C3=NNC4=CC=CC(=C43)C2=O
# Summary of the method: as §1
# [8] = compound: C1CCN(C1)C(=O)NC2=CC=CC(=C2)NC3=NC=C(C(=N3)NCCC4=CN=CN4)Br
# Summary of the method: as §1
# [9] = compound: C1CN(CCC1(CC2=CC=C(C=C2)Cl)N)C3=NC=NC4=C3C=CN4
# Summary of the method: as §1
# IRAK-1-4 Inhibitor I = compound: C1COCCN1CCN2C3=CC=CC=C3N=C2NC(=O)C4=CC(=CC=C4)[N+](=O)[O-] [IRAK-1-4 Inhibitor I]
# Summary of the method: as §1
# ibrutinib = compound: C=CC(=O)N1CCC[C@@H](n2nc(-c3ccc(Oc4ccccc4)cc3)c3c(N)ncnc32)C1 [ibrutinib]
# Summary of the method: as §1
# [10] = compound: CC(=O)c1cnc2ccc(-c3cc(Cl)c(O)c(Cl)c3)nc2c1N[C@H]1CC[C@H](CN(C)C)CC1
# Summary of the method: as §1
# ralimetinib = compound: CC(C)(C)Cn1c(N)nc2ccc(-c3[nH]c(C(C)(C)C)nc3-c3ccc(F)cc3)nc21 [ralimetinib]
# Summary of the method: as §1
# [11] = compound: CC(C)(O)CC(=O)NCCn1ccc2ncnc(Nc3ccc(Oc4cccc(C(F)(F)F)c4)c(Cl)c3)c21
# Summary of the method: as §1
# [12] = compound: CC(C)C1=C2N=C(C=C(N2N=C1)NCC3=CC=CC=C3)NCCCCCCN
# Summary of the method: as §1
# [13] = compound: CC(C)C[C@@H](C=O)NC(=O)[C@H](CC(C)C)NC(=O)[C@H](CC(C)C)NC(=O)OCc1ccccc1
# Summary of the method: as §1
# pinometostat = compound: CC(C)N(C[C@H]1O[C@@H](n2cnc3c(N)ncnc32)[C@H](O)[C@@H]1O)[C@H]1C[C@@H](CCc2nc3cc(C(C)(C)C)ccc3[nH]2)C1 [pinometostat]
# Summary of the method: as §1
# [14] = compound: CC1=C(C(CC(=O)N1)C2=CC=C(C=C2)C(F)(F)F)C(=O)NC3=C(C=C4C(=C3)C=NN4)F
# Summary of the method: as §1
# [15] = compound: CC1=C(C2=C(C=C1)C(=O)C3=CC=CC=C3N2CCCN)C
# Summary of the method: as §1
# UniProt P54709, sequence (P54709 whole entry, looked up): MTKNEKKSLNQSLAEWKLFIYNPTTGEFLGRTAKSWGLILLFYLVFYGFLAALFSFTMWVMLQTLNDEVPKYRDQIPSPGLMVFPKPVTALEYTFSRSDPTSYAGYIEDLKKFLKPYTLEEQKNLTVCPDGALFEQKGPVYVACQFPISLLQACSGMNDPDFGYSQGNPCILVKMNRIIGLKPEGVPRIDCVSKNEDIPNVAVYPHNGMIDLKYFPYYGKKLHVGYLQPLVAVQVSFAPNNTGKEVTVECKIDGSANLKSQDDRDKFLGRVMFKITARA
# UniProt Q8WUW1, sequence (Q8WUW1 whole entry, looked up): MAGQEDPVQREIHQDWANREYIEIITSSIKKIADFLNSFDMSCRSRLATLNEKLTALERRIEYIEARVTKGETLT
# UniProt Q9Y679, sequence (Q9Y679 whole entry, looked up): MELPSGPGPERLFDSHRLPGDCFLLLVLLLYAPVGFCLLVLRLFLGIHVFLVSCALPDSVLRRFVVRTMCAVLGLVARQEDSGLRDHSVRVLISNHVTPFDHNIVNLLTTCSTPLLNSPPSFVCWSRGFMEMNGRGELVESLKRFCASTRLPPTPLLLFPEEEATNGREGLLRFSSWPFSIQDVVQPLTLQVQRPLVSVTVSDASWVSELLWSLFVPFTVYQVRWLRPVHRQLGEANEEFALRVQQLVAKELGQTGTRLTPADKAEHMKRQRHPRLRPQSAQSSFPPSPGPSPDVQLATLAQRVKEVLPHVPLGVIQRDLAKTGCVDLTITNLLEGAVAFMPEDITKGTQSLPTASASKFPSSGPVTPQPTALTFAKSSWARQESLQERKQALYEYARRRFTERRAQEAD
# UniProt Q6P6C2, sequence (Q6P6C2 whole entry, looked up): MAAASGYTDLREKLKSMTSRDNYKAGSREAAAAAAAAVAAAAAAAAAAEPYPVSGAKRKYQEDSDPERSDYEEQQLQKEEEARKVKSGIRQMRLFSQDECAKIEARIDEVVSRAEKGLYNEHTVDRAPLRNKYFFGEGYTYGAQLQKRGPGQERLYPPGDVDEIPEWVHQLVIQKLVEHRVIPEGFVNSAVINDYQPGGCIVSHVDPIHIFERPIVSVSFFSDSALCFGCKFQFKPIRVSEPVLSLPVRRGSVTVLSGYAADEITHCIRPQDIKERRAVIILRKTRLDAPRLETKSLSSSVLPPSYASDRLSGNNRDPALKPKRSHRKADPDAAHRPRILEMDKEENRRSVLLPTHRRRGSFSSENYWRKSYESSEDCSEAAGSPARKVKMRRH
# UniProt Q14137, sequence (Q14137 whole entry, looked up): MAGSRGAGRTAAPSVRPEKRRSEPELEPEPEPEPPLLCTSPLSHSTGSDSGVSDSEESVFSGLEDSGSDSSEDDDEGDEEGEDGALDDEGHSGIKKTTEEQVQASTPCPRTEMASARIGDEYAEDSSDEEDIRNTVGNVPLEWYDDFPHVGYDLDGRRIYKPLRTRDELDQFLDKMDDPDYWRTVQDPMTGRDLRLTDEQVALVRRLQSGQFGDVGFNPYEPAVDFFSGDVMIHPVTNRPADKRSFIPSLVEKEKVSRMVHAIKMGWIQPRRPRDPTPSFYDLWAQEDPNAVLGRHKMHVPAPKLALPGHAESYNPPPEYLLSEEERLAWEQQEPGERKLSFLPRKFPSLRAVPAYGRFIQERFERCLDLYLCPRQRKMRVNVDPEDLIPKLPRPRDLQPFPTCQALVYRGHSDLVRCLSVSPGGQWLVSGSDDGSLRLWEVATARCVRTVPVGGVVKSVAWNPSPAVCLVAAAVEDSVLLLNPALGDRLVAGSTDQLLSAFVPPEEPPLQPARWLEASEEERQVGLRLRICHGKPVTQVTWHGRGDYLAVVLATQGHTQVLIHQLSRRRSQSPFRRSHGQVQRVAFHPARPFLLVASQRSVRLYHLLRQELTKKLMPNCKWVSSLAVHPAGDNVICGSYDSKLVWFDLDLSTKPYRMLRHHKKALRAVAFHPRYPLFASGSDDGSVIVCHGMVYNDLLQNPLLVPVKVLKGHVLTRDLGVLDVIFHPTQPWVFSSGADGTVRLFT
# UniProt P55196, sequence (P55196 whole entry, looked up): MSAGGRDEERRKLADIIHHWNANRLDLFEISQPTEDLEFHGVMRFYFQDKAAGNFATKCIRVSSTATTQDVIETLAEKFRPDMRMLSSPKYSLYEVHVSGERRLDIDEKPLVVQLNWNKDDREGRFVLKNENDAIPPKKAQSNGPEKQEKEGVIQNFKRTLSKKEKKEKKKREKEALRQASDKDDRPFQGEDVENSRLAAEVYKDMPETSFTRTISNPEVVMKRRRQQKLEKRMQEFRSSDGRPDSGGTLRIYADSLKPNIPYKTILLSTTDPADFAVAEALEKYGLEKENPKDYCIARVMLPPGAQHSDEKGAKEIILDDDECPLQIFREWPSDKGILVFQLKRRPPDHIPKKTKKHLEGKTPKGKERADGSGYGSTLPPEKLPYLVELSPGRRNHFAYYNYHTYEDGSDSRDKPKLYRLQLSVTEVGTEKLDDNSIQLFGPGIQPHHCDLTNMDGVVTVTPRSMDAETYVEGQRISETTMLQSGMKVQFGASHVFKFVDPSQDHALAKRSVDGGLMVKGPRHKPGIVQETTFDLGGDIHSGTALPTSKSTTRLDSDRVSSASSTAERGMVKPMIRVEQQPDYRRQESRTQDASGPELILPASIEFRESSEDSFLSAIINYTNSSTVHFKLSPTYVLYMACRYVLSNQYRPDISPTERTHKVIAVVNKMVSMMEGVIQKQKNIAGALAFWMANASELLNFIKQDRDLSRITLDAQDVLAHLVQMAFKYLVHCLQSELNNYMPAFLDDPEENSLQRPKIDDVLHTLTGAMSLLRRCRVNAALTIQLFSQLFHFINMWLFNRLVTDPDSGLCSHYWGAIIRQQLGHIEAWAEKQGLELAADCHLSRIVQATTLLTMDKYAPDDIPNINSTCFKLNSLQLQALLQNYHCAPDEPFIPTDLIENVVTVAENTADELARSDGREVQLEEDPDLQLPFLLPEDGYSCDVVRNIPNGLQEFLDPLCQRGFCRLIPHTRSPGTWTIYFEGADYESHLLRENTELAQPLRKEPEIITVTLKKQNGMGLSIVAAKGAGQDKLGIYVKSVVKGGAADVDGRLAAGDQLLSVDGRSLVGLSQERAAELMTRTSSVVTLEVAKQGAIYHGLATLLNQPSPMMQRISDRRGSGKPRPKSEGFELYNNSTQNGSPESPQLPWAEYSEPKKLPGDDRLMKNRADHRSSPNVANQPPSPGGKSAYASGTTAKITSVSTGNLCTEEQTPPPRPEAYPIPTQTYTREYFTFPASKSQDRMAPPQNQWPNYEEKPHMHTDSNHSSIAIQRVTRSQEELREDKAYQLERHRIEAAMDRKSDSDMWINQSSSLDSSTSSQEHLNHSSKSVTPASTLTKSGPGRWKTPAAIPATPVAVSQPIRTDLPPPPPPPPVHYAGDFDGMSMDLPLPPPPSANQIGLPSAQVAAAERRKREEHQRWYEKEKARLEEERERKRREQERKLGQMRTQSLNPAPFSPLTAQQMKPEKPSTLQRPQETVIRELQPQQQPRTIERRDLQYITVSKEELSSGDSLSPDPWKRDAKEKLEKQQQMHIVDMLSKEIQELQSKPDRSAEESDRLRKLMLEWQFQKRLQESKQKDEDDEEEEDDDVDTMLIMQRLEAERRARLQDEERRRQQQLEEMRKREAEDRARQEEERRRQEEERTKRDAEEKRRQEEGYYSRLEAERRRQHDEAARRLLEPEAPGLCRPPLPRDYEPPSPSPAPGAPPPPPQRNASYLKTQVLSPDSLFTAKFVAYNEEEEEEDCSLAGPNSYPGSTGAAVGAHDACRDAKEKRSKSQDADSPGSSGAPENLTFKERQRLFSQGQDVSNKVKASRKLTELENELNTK
# UniProt O94973, sequence (O94973 whole entry, looked up): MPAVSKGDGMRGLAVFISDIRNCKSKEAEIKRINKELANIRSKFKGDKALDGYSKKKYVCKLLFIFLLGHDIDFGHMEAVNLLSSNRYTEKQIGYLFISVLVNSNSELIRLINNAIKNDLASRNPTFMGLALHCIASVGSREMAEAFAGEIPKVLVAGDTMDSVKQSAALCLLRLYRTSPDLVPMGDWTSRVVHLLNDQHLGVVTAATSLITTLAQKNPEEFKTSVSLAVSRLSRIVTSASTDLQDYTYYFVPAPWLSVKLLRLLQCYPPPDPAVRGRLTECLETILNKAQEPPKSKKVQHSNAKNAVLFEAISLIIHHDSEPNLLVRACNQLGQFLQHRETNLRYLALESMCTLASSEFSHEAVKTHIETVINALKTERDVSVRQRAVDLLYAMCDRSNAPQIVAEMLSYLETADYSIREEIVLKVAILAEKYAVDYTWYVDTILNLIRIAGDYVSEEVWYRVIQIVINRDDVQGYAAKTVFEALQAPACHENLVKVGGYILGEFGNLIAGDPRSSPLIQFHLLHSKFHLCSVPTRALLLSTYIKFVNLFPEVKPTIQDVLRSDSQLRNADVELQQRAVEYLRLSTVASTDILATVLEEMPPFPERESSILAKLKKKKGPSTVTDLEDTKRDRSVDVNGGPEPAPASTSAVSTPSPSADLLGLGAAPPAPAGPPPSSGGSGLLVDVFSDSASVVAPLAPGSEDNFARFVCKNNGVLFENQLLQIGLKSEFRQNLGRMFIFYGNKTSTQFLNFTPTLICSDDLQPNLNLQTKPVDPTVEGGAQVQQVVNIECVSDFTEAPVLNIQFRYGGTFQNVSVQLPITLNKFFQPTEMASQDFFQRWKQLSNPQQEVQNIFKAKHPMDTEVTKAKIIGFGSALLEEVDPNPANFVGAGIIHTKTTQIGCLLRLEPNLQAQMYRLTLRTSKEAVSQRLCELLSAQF
# UniProt Q9NX46, sequence (Q9NX46 whole entry, looked up): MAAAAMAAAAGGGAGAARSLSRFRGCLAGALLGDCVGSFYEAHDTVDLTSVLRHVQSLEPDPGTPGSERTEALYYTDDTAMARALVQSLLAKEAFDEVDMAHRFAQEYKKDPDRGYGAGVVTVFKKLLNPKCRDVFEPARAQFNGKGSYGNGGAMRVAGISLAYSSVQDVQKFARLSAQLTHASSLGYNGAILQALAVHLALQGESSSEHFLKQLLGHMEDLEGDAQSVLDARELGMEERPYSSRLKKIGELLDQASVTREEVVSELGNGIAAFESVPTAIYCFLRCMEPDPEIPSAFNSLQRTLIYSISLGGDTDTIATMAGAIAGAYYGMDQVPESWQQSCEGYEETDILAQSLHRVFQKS
Target,log2 fold change (erlotinib),log2 fold change [1],log2 fold change [2],log2 fold change [3],log2 fold change [4],log2 fold change [5],log2 fold change [6],log2 fold change [7],log2 fold change [8],log2 fold change [9],log2 fold change (IRAK-1-4 Inhibitor I),log2 fold change (ibrutinib),log2 fold change [10],log2 fold change (ralimetinib),log2 fold change [11],log2 fold change [12],log2 fold change [13],log2 fold change (pinometostat),log2 fold change [14],log2 fold change [15]
BOP1 (UniProt Q14137),-0.003,0.038,-0.144,0,-0.053,0.041,-0.153,-0.014,0.043,0.036,-0.039,0.01,-0.083,0.041,0.119,-0.068,0.031,0.021,0.01,-0.078
ADK (UniProt P55263),0.293,-0.034,0.06,-0.062,0.079,0.005,0.035,0.042,-0.032,0.085,0.08,0.034,0.184,0.246,-0.002,0.074,-0.058,0.016,-0.101,-0.001
BRK1 isoform 2 (UniProt Q8WUW1),-0.115,0.003,0.279,0.04,0.027,0.072,0.051,-0.02,-0.08,-0.037,-0.026,-0.004,-0.045,-0.037,-0.018,0.058,-0.053,-0.157,0.064,0.145
ANKRD29 (UniProt Q8N6D5),0.243,-0.445 (active),0.083,-0.021,0.223,-0.015,-0.046,0.098,-0.025,0.096,-0.001,-0.18,0.026,-0.057,-0.15,0.007,-0.153,-0.012,0.009,0.024
ALDH9A1 isoform 3 (UniProt P49189),-0.025,0.016,0.043,0.027,-0.004,0.003,0.037,-0.007,-0.018,0.051,0.059,0.025,0.003,-0.047,-0.004,0.019,-0.022,-0.013,0.028,-0.003
AP2A2 isoform 2 (UniProt O94973),0.007,0.014,-0.004,-0.012,0.007,0.004,0.072,-0.118,-0.284 (active),0.028,-0.003,-0.015,0.008,0.006,0.033,0.019,0.032,0.025,-0.02,0.107
ATP1B3 (UniProt P54709),-0.016,-0.004,-0.002,-0.019,-0.021,0.023,0.057,-0.052,-0.024,0.048,0.025,0.043,-0.03,-0.036,0.01,0.154,-0.008,-0.056,-0.012,-0.032
ALG3 (UniProt Q92685),0.024,0.127,0.07,-0.081,0.03,-0.002,0.022,-0.011,-0.133,0.103,-0.081,-0.022,-0.08,-0.08,-0.034,-0.267,-0.038,-0.075,-0.037,-0.045
ARGLU1 (UniProt Q9NWB6),0.016,0.052,-0.183,0.115,-0.38 (active),0.014,-0.125,-0.235,-0.02,-0.232,-0.289,-0.019,-0.633 (active),-0.029,0.15,0.023,-0.001,0.127,-0.019,0.134
ADPRHL2 (UniProt Q9NX46),0.03,0.024,0.122,0.048,0.043,0.006,0.019,0.049,0.003,-0.165,0,-0.021,-0.025,-0.021,-0.088,0.08,-0.038,-0.015,-0.126,-0.002
ALDH18A1 (UniProt P54886),0.016,0.092,0.089,-0.084,-0.007,-0.204,-0.093,-0.091,-0.015,-0.057,0,-0.098,0,-0.057,-0.497 (active),-0.269,0,-0.053,-0.059,0.184
ALKBH5 (UniProt Q6P6C2),0.176,-0.637 (active),-0.126,0.139,0.056,-0.067,0.015,-0.032,-0.087,0.113,0.015,0.05,0.053,0.049,0.025,0.198,-0.016,-0.013,0.029,0.086
BST2 (UniProt Q10589),-0.018,0.026,-0.046,0,0.009,0.024,-0.062,-0.013,0.066,-0.063,-0.004,0,-0.109,0.033,0.025,-0.108,0.12,-0.006,0.026,0.017
BZW2 (UniProt Q9Y6E2),-0.018,0.106,0.054,-0.016,0.033,0.026,0.022,0.013,0.037,-0.021,0.04,-0.043,0,-0.016,-0.121,-0.163,-0.003,-0.011,-0.005,0.014
AUP1 (UniProt Q9Y679),0.018,0.055,0.068,0.049,0.006,0.055,0.078,0.004,-0.031,-0.018,0.035,-0.026,0.003,0.007,-0.164,-0.482 (active),-0.033,0.011,-0.036,0.08
AFDN isoform 5 (UniProt P55196),-0.005,0.101,0.021,0.01,-0.02,0,0.012,-0.005,-0.049,0.038,-0.018,-0.012,-0.19,-0.002,-0.125,-0.082,0.01,0.004,0.007,0.049

# From the supplement of paper PMC10849652
